An excerpt weighted towards active compounds, which were near 21% of everything screened.
IL1B secr inh – inflammasome signaling inhibition, IL-1 beta readout | THP-1 LPS/ATP IL-1B secretion, AlphaLISA, 16 h; stronger effect = lower value | activity change, % at 57.5 µM | hit rate 4.7% among 360,000; in the data active = activity change below about -50%; inconclusive = mostly about -30% to -49%; note: % is set by controls: 0 for no effect and ±100 for the full control effect
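THP-1 cells pretreated 1 hr with compounds (up to 57.5 uM final), then stimulated with LPS (250 ng/mL final) plus ATP (1.25 mM final); secreted IL-1B measured by AlphaLISA after 16 hr, decreased signal indicating inhibition.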
DT40 TDP1 CPT – growth inhibition of DT40 Tdp1-/-;hTDP1 cells with camptothecin (screen for TDP1 inhibitors). Potency, µM (series often up to 46.2 µM), inactives show at the top dose activity change, negative = growth inhibition, actives largely listed as inhibitors. hit rate 12% among 420,000. chicken DT40 Tdp1-/-;hTDP1 cells + 20 nM CPT, ATP luminescence, 48 h; note: potency is the fitted concentration of half-maximal effect; % is set by controls: 0 for no effect and ±100 for the full control effect; nearly all actives have a fitted effect of over 55% in size
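Chicken DT40 Tdp1-/- cells complemented with human TDP1, 400 cells/well, exposed to compounds plus 20 nM camptothecin for at least 48 h at 37 C; viability read as ATP content by CellTiter-Glo luminescence.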
TDP1 cell noCPT – qHTS for Inhibitors of human tyrosyl-DNA phosphodiesterase 1 (TDP1): qHTS in cells in absence of CPT; Potency, µM (series often up to 46.2 µM), for inactives: at the highest dose activity change, negative = growth inhibition, actives largely listed as inhibitors; hit rate 15% among 420,000; DT40 Tdp1-/- hTDP1 cells, no CPT, ATP luminescence, 48 h; note: potency is the fitted concentration of half-maximal effect; % is set by controls: 0 for no effect and ±100 for the full control effect; nearly all actives have a fitted effect of over 55% in size
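Readout: luminescence from CellTiter-Glo after 30 min in the dark at RT. Cells: DT40 Tdp1-/- with stable hTDP1, 400/well. Exposure: compounds alone, ≥48 hr, 37 °C.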
D3 antag – antagonists of human D3 dopamine receptor | D3R cells, DiscoveRx beta-arrestin luminescence, antagonist mode; stronger effect = lower value | P35462 | max response, negative = inhibition, % | hit rate 2.5% among 360,000; in the data active = max response below about -50%; inconclusive = no clear call, values can overlap the other calls; note: % is set by controls: 0 for no effect and ±100 for the full control effect
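Cells plated overnight at 1500 cells/well, then exposed to library compounds with dopamine controls for 90 minutes at 37 degrees C. DiscoveRx reagent added for 30–60 minutes at room temperature; luminescence read, quantitative HTS format.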
ClpP mod – qHTS Assay for Activators of ClpP; ATP-dependent Clp protease proteolytic subunit (Bacillus subtilis (strain 168)), P80244; purified B. subtilis ClpP, FRET peptide cleavage, 20 min; Potency, µM (doses to about 57.5 µM), for inactives: at the top dose activity change, negative = active; hit rate 1.9% among 340,000; AID 651965, 2013; active = well fitted falling curve with a large enough effect; inconclusive = small, poorly fitted or top-dose-only effect; inactive = no such curve, though single readings can be large or run the other way; note: potency is the fitted concentration of half-maximal effect; the source files actives as falling curves though it sought activators and does not explain the sign; nearly all actives have a fitted effect of over 65% in size
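ClpP 10 microg/mL final, pH 8 Tris/KCl buffer with BSA, glycerol, Tween-20; compound pinned in; FRET-FV substrate; RT 20 min; Ex320/Em430; ΔFRET vs ADEP 5.8 microM, DMSO, no enzyme.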
D3 ag – activates the human D3 dopamine receptor; D3R DiscoveRx beta-arrestin cells, luminescence, 90 min; max activation, %; hit rate 0.58% among 410,000; in the data active = max activation above about 30%; note: 0% is about no effect
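Agonist-mode cell screen: cells plated at 1500/well and incubated overnight at 37 °C, then exposed to library compounds for 90 min at 37 °C. Detection reagent was added for 30–60 min at room temperature, and luminescence was read.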
An asterisk follows results filed as active; u = inconclusive; x = no result given; [ ] = remark or other dose. Unless noted, calls come from the whole dose curve; as a rule, active = well fitted inhibition curve with a large enough effect; inconclusive = small, poorly fitted or top-dose-only effect; inactive = flat fitted curve, though single readings scatter.

SMILES	IL1B secr inh	DT40 TDP1 CPT	TDP1 cell noCPT	D3 antag	ClpP mod	D3 ag
CCCCCCCCN1[C@@H](CC(=O)OCC)c2ccc(C(F)(F)F)cc2S1(=O)=O	4.3	12.6µM*	25.9µM*	1.5	0.1%	12.9
O=C(O)Cn1nc(-c2ccc(F)cc2)oc1=O	3.9	16.4µM*	u	4.4	-5.3%	-5.3
CC(C)(C)c1ccccc1NC(=O)c1ccc2c(c1)SC1=NS(=O)(=O)CCN12	-25.6	29.1µM*	u	7.0	x	0.1
COc1ccc(-c2sc3ccccc3c2/C=C/c2ccncc2)cc1	-4.2	u	16.4µM*	72.2	u	6.8
CCCNC(=O)c1cc(C2CCCN(C(=O)c3ccc4ccccc4c3)C2)on1 (configuration not stated)	16.1	18.4µM*	23.1µM*	0.0	0.1%	-20.2
CCOC(=O)[C@]12CCC=C1N(Cc1ccc(Cl)cc1Cl)C(=O)[C@H](CC(=O)N1CCSCC1)C2	-22.9	23.1µM*	16.4µM*	u	-3.1%	-11.4
O=C(CN(c1ccccc1)S(=O)(=O)c1ccccc1)N1CCN(Cc2ccc3c(c2)OCO3)CC1	-11.6	-27.8%	u	-67.3*	-2.4%	-20.2
O=C1c2ccccc2C(O)(c2ccccc2)N1C1CC1 (configuration not stated)	9.2	-9.4%	2.7%	19.1	x	7.5
COc1cccc(-c2ncc3ccccc3c2COC(=O)c2ccc(Br)cc2)c1	11.6	-26.9%	u	u	-21.4%	-34.8
CN=c1scc(-c2ccccc2F)n1/N=C(\C)c1cccnc1	-17.3	u	u	-8.9	x	2.0
COC(=O)c1ccc2c(=O)n(Cc3ccc(C(=O)NC4CCCC4)cc3)c(=S)[nH]c2c1	17.2	u	u	0.0	-1.0%	6.1
CCN(C(=O)CSc1nnc(-c2ccccc2OC)n1N)c1c(N)n(Cc2ccccc2)c(=O)[nH]c1=O	0.6	2.8%	3.6%	-14.6	-2.9%	0.7
Cc1cc(O)c2c(O)c3c(O)cccc3cc2c1	x	-6.4%	-23.9%	x	x	10.3
O=C(NCNC(=O)c1ccccc1)c1ccccc1	-16.5	-4.4%	2.1%	-15.3	-1.8%	-14.3
O=C(NC12CC3CC(CC(C3)C1)C2)c1ccccc1O	-16.1	u	u	-18.6	28.2µM*	1.3
C[C@H]1COc2c(C3(N)CC3)c(F)cc3c(=O)c(C(=O)O)cn1c23	x	-10.4%	-21.8%	x	x	0.1
CCCn1c(C)cc(C(=O)COC(=O)c2cc(S(=O)(=O)NCC(C)C)c(Cl)cc2Cl)c1C	-3.0	u	14.6µM*	-11.0	1.2%	-3.8
CC(C)N(C(=O)Cc1ccccc1[N+](=O)[O-])C(C)C	67.8	-3.0%	-16.3%	6.6	x	1.3
Cc1cccc(Oc2nc(CN3CCOCC3)nc3sc4c(c23)CCCC4)c1	u	u	u	20.2	-0.7%	-14.7
CCOC(=O)Cn1c(=N)n(CCOc2ccc3ccccc3c2)c2ccccc21	-4.9	17.8µM*	u	17.8	0.2%	1.4
Cn1c(N)c(C(=O)COC(=O)CNS(=O)(=O)c2ccc(Cl)c(Cl)c2)c(=O)n(C)c1=O	29.7	-26.1%	-25.2%	14.9	31.6µM*	0.0
CC(C)C[C@H]1CNC(=S)N1C[C@H]1CCCN1C[C@H](Cc1ccc(O)cc1)N1C[C@H](CC(C)C)N(CCc2ccccc2)C1=S	-62.7*	u	20.6µM*	-18.8	-1.6%	-11.3
CCc1ccc(N(CC)C(=O)c2cc3c(=O)oc4ccc(C)cc4c3s2)cc1	x	-9.3%	u	x	0.3%	5.8
Cc1cccc(-n2c(C)cc(C(=O)NC3CCCCC3)c2C)c1	-90.1*	u	13µM*	-10.4	-2.0%	-2.8
Nc1cc([N+](=O)[O-])cc(N)c1N	x	u	u	x	0.7%	x
SMILES	IL1B secr inh	DT40 TDP1 CPT	TDP1 cell noCPT	D3 antag	ClpP mod	D3 ag
Cc1c(C(=O)NCc2ccc3c(c2)OCO3)sc2nc(-c3ccccc3)cn12	-16.7	u	14.6µM*	18.4	1.4%	-2.1
COc1ccc(-c2cc3nc(C)c(CCC(=O)N4CCN(c5cccc(Cl)c5)CC4)c(C)n3n2)c(OC)c1	x	2.59µM*	5.8µM*	x	u	0.1
C=CC[C@@H](CC(=O)OC(C)(C)C)C(=O)OC[C@H]1CCCN1C(=O)[C@@H](CC=C)CC(=O)NCCO	-1.2	-2.5%	-24.5%	-2.0	-0.6%	5.3
Cc1cc(CNC(=O)c2cccnc2Cl)c2ccccc2n1	62.2	u	u	-3.5	x	-2.3
Cc1ccc(CN2CCC[C@]3(N[C@H](c4ccccc4)[C@@H]4C(=O)N(Cc5ccccc5)C(=O)[C@@H]43)C2=O)cc1	-16.5	25.9µM*	16.4µM*	u	-0.3%	-8.9
COc1cccc(/C=C/c2ccc3cccc(O)c3n2)c1OC	34.9	u	16.4µM*	-159.8*	-3.9%	-19.7
COCc1nnc(NC(=O)CCS(=O)(=O)c2ccccc2)s1	-97.4*	10.3µM*	16.4µM*	3.1	x	-3.0
Cc1cc2c(cc1C)CSC(c1ccccc1OC(=O)C(C)C)SC2	9.5	u	11.2µM*	6.4	0.9%	7.3
CC(NC(=O)COC(=O)/C=C/c1ccco1)c1ccccc1 (configuration not stated)	4.3	12.1%	-21.7%	2.5	x	8.5
Cc1ccc(Nc2nnc(-c3ccc(C)c(S(=O)(=O)N4CCN(C)CC4)c3)c3ccccc23)c(C)c1	x	7.31µM*	6.51µM*	x	0.8%	6.5
CCOC(=O)c1c(NC(=O)/C=C/C(=O)O)sc(C)c1-c1ccc(C(C)(C)C)cc1	-106.2*	13µM*	20.6µM*	-12.7	0.8%	-2.6
COc1c2c(cc3c1C(CC(O)C(C)C)N(C)CC3)OCO2 (configuration not stated)	x	6.0%[9.04 µM]	-12.8%[9.04 µM]	x	x	x
COc1ccc(NC(=O)CSc2nc3[nH]c(=O)cc(O)c3s2)c(OC)c1	8.6	1.7%	-9.7%	-29.7	-1.2%	-8.0
Cc1cc(O)c(C(C)C)cc1NC(=S)Nc1cc(C(C)C)c(O)cc1C	-55.0*	u	u	-6.2	1.8%	-12.3
O=C(CN1C(=O)/C(=C/c2cccc(Cl)c2)SC1=S)NC1C=CS(=O)(=O)C1 (configuration not stated)	-63.5*	u	16.4µM*	-10.8	x	7.2
CCOC(=O)CC1C(=O)NCCN1C(=O)COc1ccc(C(C)(C)C)cc1 (configuration not stated)	15.3	-4.4%	-20.3%	-2.5	x	20.0
